Test results published in PubChem BioAssay (Tox21).
Values joined by “and” are separate entries in the source; they are usually repeats but may differ in a detail not shown here. Identical values can stand only once. Values without a mark were called inactive. Inconclusive results are not listed. A call without a number means that no potency is given here. Active and inactive are the calls of the source. Unless noted, calls come from the whole dose curve; as a rule, active = well fitted curve in the direction sought with a large enough effect in the repeat runs; inconclusive = weak or mixed curves; inactive = no such curve, though single readings can be large; an effect the other way counts as inactive or inconclusive.

Legend:
[1] = Human pregnane X receptor (PXR) small molecule agonists, qHTS cell viability counter screen (AID 1346977); note: nearly all actives have a fitted effect of over 50% in size; note: potency is the fitted concentration of half-maximal effect
Procedure, shortened: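 PXR-Luc HepG2 cells (2,000/well, 5% charcoal-stripped FBS) preincubated 5 hr, then exposed to compounds 24 hr at 37 C. Viability read in the same wells by CellTiter-Fluor fluorescence, reagent added at 23 hr, 1 hr incubation.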

[2] = Caspase-3/7 induction in HepG2 cells by small molecules, qHTS assay (AID 1346978); note: nearly all actives have a fitted effect of over 15% in size
Procedure, shortened: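 Wild-type HepG2 cells (2,000/well) were settled 5 h at 37 C, 5% CO2, then exposed to compounds in DMSO for 17 h. Caspase-3/7 activity was read by luminescence 30 min after adding Caspase-Glo 3/7 reagent at room temperature.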

[3] = Caspase-3/7 induction in CHO-K1 cells by small molecules, qHTS assay (AID 1346980); note: nearly all actives have a fitted effect of over 15% in size
Procedure, shortened: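 Wild-type cells were seeded at 1,500 per well and settled 5 hr at 37 C, 5% CO2, then exposed to DMSO-dissolved compounds for 17 hr. Caspase-Glo 3/7 reagent was added, and luminescence was read after 30min at room temperature.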

[4] = Caspase-3/7 induction in HepG2 cells by small molecules, qHTS cell viability counter screen (AID 1346981); note: nearly all actives have a fitted effect of over 30% in size; note: potency is the fitted concentration of half-maximal effect
Procedure, shortened: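 Treatment of HepG2 cells with DMSO-delivered compounds ran 16 hr at 37 C following a 5-hr pre-incubation of 2,000 cells/well. CellTiter-Fluor fluorescence, read after 1 hr, served as the viability measure in a qHTS format.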

[5] = target: Nuclear receptor subfamily 1 group I member 2 (Homo sapiens) (UniProt O75469); assay: Human pregnane X receptor (PXR) small molecule agonists, qHTS assay (AID 1346982); note: nearly all actives have a fitted effect of over 35% in size
Chain of Nuclear receptor subfamily 1 group I member 2 (Homo sapiens) (O75469 whole entry, looked up): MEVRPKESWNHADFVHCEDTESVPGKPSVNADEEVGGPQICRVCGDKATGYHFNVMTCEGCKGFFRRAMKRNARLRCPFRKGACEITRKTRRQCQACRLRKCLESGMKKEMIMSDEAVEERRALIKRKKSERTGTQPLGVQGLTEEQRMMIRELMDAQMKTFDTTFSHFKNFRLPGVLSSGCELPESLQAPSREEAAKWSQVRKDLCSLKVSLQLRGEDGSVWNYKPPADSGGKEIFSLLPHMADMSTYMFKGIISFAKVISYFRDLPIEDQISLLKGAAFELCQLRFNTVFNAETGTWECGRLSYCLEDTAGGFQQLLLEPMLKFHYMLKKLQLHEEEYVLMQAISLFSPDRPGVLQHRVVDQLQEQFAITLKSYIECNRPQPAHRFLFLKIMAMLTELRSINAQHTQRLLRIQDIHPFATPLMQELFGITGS
Procedure, shortened: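 Stable HepG2 line reporting PXR-mediated CYP3A4 expression via luciferase. Treatment: 24 hr with compounds in DMSO at 37 C. Detection: ONE-Glo luminescence.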

[6] = target: Acetylcholinesterase (Homo sapiens) (UniProt P22303); assay: Acetylcholinesterase (AChE) small molecule antagonists: colormetric cell-based qHTS assay (AID 1347395; calls by dose curve; note: nearly all actives have a fitted effect of over 30% in size)
Chain of Acetylcholinesterase (Homo sapiens) (P22303 whole entry, looked up): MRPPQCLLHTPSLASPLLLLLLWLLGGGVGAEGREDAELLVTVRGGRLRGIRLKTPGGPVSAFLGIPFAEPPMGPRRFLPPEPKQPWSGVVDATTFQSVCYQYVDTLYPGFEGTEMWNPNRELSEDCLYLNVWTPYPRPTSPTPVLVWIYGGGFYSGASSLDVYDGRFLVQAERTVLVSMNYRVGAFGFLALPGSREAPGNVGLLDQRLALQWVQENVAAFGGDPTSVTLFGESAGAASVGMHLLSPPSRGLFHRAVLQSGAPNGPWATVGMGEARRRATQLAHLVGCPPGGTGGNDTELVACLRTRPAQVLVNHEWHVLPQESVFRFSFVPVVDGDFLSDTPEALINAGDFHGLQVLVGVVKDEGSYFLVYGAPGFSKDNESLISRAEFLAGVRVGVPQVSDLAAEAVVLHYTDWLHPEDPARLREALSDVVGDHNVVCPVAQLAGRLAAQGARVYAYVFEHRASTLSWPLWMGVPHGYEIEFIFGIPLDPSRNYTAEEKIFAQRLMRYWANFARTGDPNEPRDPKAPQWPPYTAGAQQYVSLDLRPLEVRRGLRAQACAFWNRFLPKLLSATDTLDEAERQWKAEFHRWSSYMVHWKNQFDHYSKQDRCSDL
Procedure, shortened: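 SH-SY5Y cells attached overnight, exposed to compound 30 min at 37 C, then given DTNB/acetylthiocholine; after 90 min at 37 C, colorimetric thiocholine read gives cellular AChE activity.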

[7] = target: Acetylcholinesterase (Homo sapiens) (UniProt P22303); assay: Acetylcholinesterase (AChE) small molecule antagonists: enzyme-based qHTS assay (AID 1347397; calls by dose curve; note: nearly all actives have a fitted effect of over 55% in size); conditions: Potency: AChE enzyme activity inhibition; outcome: AChE enzyme activity inhibition
Procedure, shortened: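 Compound or DMSO vehicle was pin-transferred onto recombinant human AChE (50 mU/mL as dispensed) and left 30 min at room temperature. Acetylthiocholine with DTNB then started the reaction, read colorimetrically 10 min later.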

[8] = target: Acetylcholinesterase (Homo sapiens) (UniProt P22303); assay: Acetylcholinesterase (AChE) small molecule antagonists: fluorescence cell-based qHTS assay (AID 1347398; calls by dose curve; note: nearly all actives have a fitted effect of over 50% in size); conditions: Potency: AChE activity; outcome: AChE activity
Procedure, shortened: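 Using neuroblastoma SH-SY5Y cells as the enzyme source, test chemicals are preincubated 30 min at 37 C; AChE-driven acetylthiocholine cleavage is then quantified by thiocholine-dependent Thiolite Green fluorescence after 40 min at room temperature.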

[9] = target: Acetylcholinesterase (Homo sapiens) (UniProt P22303); assay: Acetylcholinesterase (AChE) small molecule antagonists: enzyme-based qHTS assay with human liver microsomes (AID 1347399; calls by dose curve; note: nearly all actives have a fitted effect of over 60% in size); conditions: Potency: qHTS inhibition; outcome: qHTS inhibition
Procedure, shortened: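 Recombinant human AChE (50 mU/mL in the enzyme mix) and human liver microsomes (0.25 mg/mL final) were preincubated with compound and NADPH (0.25 mg/mL final) for 30 min at 37 C. Acetylthiocholine/DTNB was then added; thiocholine was read colorimetrically after 10 min at room temperature.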

[10] = target: Cytochrome P450 2D6 (Homo sapiens) (UniProt P10635); assay: Cytochrome P450 Family 2 Subfamily D Member 6 (CYP2D6) small molecule antagonists: luciferase reporter qHTS assay (AID 1671196); note: series mostly up to about 120 µM; nearly all actives have a fitted effect of over 50% in size
Chain of Cytochrome P450 2D6 (Homo sapiens) (P10635 whole entry, looked up): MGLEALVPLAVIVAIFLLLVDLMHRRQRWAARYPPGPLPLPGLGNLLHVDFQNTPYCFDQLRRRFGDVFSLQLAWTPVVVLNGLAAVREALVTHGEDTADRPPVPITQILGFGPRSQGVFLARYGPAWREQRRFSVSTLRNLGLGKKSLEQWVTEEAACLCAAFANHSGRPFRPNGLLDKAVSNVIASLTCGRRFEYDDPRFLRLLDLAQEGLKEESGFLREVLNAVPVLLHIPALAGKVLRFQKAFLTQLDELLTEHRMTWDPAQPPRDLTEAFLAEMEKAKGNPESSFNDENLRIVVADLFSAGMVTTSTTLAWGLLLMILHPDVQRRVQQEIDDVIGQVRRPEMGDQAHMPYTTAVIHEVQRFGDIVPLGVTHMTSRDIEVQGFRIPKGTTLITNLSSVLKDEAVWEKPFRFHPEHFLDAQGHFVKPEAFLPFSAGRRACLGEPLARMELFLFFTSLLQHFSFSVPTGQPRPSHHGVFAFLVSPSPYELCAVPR
Procedure, shortened: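 Chemicals tested for interference with CYP2D6 activity; proluciferin substrate, NADPH regeneration, 1 h at room temperature, luminescent detection.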

[11] = target: Cytochrome P450 2C19 (Homo sapiens) (UniProt P33261); assay: Cytochrome P450 Family 2 Subfamily C Member 19 (CYP2C19) small molecule antagonists: luciferase reporter qHTS assay (AID 1671197); note: nearly all actives have a fitted effect of over 65% in size; note: potency is the fitted concentration of half-maximal effect
Chain of Cytochrome P450 2C19 (Homo sapiens) (P33261 whole entry, looked up): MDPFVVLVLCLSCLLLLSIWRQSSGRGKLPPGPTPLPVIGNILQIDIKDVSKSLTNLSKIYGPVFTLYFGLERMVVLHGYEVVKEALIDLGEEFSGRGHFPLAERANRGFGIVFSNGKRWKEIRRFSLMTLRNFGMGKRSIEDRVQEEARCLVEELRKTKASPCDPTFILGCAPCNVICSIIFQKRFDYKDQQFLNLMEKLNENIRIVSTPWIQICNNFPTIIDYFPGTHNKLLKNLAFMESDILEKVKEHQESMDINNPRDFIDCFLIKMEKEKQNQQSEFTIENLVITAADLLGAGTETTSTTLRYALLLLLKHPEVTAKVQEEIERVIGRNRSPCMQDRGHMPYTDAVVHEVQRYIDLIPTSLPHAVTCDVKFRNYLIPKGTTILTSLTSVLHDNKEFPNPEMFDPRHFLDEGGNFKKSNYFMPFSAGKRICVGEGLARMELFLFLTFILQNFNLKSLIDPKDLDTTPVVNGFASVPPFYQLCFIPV
Procedure, shortened: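 CYP2C19 P450-Glo, 1536-well qHTS. Cpd + enzyme/proluciferin substrate 10 min RT; + NADPH regen, 37C 1 h; stop with luciferin detection reagent, 20 min RT, luminescence (RLU). Pos ctrl ketoconazole.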

[12] = target: Cytochrome P450 2C9 (Homo sapiens) (UniProt P11712); assay: Cytochrome P450 Family 2 Subfamily C Member 9 (CYP2C9) small molecule antagonists: luciferase reporter qHTS assay (AID 1671198); note: nearly all actives have a fitted effect of over 50% in size; note: potency is the fitted concentration of half-maximal effect
Chain of Cytochrome P450 2C9 (Homo sapiens) (P11712 whole entry, looked up): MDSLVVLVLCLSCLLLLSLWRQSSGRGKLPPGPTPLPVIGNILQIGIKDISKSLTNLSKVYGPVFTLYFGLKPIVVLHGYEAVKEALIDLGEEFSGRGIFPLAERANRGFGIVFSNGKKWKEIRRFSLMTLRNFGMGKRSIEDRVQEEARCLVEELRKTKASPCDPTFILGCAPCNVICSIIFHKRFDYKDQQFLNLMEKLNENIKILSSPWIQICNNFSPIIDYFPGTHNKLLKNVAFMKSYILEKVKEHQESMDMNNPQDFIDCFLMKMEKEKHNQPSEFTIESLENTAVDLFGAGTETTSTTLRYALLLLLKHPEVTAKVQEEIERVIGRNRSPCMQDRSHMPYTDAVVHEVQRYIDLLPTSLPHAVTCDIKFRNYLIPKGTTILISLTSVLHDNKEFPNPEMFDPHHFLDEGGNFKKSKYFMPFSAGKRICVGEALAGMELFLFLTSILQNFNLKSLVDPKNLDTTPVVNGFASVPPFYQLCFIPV
Procedure, shortened: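 CYP2C9 activity was measured with a P450-Glo proluciferin substrate. Enzyme–substrate mix was held with compound for 10 min at room temperature, then NADPH regeneration solution was added for 1 h at 37C. Luciferin product was read as luminescence.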

[13] = target: Cytochrome P450 1A2 (Homo sapiens) (UniProt P05177); assay: Cytochrome P450 Family 1 Subfamily A Member 2 (CYP1A2) small molecule antagonists: luciferase reporter qHTS assay (AID 1671199)
Chain of Cytochrome P450 1A2 (Homo sapiens) (P05177 whole entry, looked up): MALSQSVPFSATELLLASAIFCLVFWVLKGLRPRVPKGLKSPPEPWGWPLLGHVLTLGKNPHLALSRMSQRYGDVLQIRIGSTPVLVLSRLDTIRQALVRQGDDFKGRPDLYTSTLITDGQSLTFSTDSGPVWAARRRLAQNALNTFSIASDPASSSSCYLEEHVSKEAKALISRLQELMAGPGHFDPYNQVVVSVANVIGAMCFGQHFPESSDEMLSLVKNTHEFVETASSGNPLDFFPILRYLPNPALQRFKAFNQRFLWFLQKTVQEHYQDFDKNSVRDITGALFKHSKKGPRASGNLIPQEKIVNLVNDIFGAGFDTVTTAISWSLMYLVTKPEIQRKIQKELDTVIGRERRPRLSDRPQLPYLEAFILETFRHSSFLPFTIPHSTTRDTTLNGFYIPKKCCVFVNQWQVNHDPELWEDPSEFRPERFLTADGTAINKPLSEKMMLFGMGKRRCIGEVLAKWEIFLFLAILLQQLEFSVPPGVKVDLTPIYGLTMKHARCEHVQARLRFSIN
Procedure, shortened: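 Read-out is luminescence from luciferin detection reagent (20 min) proportional to CYP1A2 activity; compounds in DMSO preincubated 10 min with enzyme and proluciferin substrate, then NADPH regeneration solution, 1 h, room temperature.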

[14] = target: Cytochrome P450 3A4 (Homo sapiens) (UniProt P08684); assay: Cytochrome P450 Family 3 Subfamily A Member 4 (CYP3A4) small molecule antagonists: luciferase reporter qHTS assay (AID 1671201); note: nearly all actives have a fitted effect of over 50% in size; note: potency is the fitted concentration of half-maximal effect
Chain of Cytochrome P450 3A4 (Homo sapiens) (P08684 whole entry, looked up): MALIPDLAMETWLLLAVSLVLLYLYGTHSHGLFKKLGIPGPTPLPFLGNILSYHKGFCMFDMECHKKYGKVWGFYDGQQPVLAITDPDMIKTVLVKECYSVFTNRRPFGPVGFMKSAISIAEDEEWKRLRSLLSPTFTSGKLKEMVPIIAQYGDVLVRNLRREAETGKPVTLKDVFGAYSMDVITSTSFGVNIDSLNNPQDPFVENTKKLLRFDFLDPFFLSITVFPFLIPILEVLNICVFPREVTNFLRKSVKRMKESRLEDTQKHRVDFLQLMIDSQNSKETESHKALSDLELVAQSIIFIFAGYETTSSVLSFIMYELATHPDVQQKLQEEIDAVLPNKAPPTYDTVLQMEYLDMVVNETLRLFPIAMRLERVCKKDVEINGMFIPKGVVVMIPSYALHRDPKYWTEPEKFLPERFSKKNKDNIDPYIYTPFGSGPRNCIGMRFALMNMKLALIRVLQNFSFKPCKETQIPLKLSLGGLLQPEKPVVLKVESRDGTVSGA
Procedure, shortened: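 P450-Glo CYP3A4 luminescent assay: compounds preincubated 10 min at room temperature with enzyme and proluciferin substrate, NADPH regeneration added, 1 h room-temperature reaction, stopped with luciferin detection reagent; luminescence read after 20 min. Ketoconazole positive control.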

[15] = target: Voltage-gated inwardly rectifying potassium channel KCNH2 (Homo sapiens) (UniProt Q12809); assay: Human Ether-a-go-go-Related Gene (hERG) channel small molecule antagonists: fluorescence cell-based qHTS assay (AID 1671200)
Chain of Voltage-gated inwardly rectifying potassium channel KCNH2 (Homo sapiens) (Q12809 whole entry, looked up): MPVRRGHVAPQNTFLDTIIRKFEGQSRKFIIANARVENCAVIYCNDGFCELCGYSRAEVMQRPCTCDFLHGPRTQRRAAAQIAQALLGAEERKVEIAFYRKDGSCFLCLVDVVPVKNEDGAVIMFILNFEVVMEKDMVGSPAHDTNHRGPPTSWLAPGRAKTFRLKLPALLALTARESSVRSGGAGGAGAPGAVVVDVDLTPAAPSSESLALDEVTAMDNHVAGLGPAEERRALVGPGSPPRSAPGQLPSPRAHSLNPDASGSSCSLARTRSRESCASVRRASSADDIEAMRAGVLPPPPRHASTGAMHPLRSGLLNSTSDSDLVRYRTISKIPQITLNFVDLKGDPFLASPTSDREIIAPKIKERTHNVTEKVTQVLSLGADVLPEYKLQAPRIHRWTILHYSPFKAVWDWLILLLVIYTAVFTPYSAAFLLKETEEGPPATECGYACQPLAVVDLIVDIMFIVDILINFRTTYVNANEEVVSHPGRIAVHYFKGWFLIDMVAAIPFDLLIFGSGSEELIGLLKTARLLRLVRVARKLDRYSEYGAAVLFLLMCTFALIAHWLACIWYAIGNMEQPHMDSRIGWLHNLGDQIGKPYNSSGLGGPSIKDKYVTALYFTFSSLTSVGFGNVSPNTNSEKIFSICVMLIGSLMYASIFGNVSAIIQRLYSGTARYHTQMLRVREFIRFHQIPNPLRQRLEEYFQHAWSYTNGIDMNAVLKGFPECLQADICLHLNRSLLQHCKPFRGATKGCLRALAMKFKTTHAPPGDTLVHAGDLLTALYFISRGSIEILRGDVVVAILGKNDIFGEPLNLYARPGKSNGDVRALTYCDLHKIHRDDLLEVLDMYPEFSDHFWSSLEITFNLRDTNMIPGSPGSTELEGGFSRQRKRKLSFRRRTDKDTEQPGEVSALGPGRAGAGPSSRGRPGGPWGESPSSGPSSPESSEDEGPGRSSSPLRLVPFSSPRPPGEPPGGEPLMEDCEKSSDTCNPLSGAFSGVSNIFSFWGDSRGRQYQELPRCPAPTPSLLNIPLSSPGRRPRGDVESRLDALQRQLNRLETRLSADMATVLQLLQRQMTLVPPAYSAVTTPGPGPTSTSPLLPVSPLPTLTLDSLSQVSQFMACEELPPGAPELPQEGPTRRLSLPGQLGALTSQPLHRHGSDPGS
Procedure, shortened: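 hERG-U2OS cells plated overnight at 37 C, loaded with FluxOR II dye 1 h at RT in dark; after 10 min, thallium stimulus added. Fluorescence (480/540 nm) read kinetically for 2 min at 1 s intervals.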

[16] = target: Nuclear receptor subfamily 1 group I member 2 (Rattus norvegicus) (UniProt Q9R1A7); assay: Rat pregnane X receptor (rPXR) activation by small molecules, qHTS assay (AID 1346983); conditions: rPXR luciferase reporter cells, One-Glo luminescence, 24 h; stronger effect = higher value; note: nearly all actives have a fitted effect of over 20% in size
Procedure, shortened: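 Cell-based rPXR luciferase reporter assay, 2,000 cells per well, rested 5hr at 37 C before compound addition in DMSO, then 24 hr at 37 C. One-Glo reagent was added and luminescence read after 30 min at room temperature.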

[17] = target: Nuclear receptor subfamily 1 group I member 2 (Homo sapiens) (UniProt O75469); assay: CYP3A4 induction through human pregnane X receptor (PXR) by small molecules, qHTS assay (AID 1346984); note: nearly all actives have a fitted effect of over 40% in size
Procedure, shortened: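 After 24 h at 37C with compound, DPX-2 cells (HepG2, co-transfected PXR response element and CYP3A4 promoter-luciferase) got 3uM final P450-Glo Luciferin-IPA for 3 h; One-Glo luminescence followed.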

[18] = target: Nuclear receptor subfamily 1 group I member 2 (Homo sapiens) (UniProt O75469); assay: Human pregnane X receptor (PXR) activation by small molecules, qHTS assay (AID 1346985); note: nearly all actives have a fitted effect of over 40% in size
Procedure, shortened: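 DPX-2 cells (HepG2 co-transfected with a PXR response element and a CYP3A4-promoter luciferase construct) were seeded at 2,000 per well, rested 5 hr at 37C, then exposed to DMSO-dissolved compounds for 24 hr. Activation was read as luciferase luminescence.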

C#CCOC(=O)/C=C(C)/C=C/CC(C)CCCC(C)C (configuration not stated)
Potency [1]: inactive | outcome [2]: inactive | outcome [3]: inactive | Potency [4]: inactive | Potency [5]: inactive | Potency [6]: inactive | Potency [7]: inactive | Potency [8]: inactive | Potency [9]: inactive | Potency [10]: inactive | Potency [11]: 79.6 µM (active) | Potency [12]: 31.7 µM (active) | Potency [13]: 28.3 µM (active) | Potency [14]: inactive

CC(C)(C)C(=O)C(Cl)Cl
Potency [1]: inactive | outcome [2]: inactive | outcome [3]: inactive | Potency [4]: inactive | Potency [5]: inactive | Potency [6]: inactive | Potency [7]: inactive | Potency [8]: inactive | Potency [9]: inactive | Potency [10]: inactive | Potency [11]: inactive | Potency [12]: inactive | Potency [15]: inactive | Potency [14]: inactive

NNC(N)=O
Potency [1]: inactive | outcome [2]: inactive | outcome [3]: inactive | Potency [4]: inactive | Potency [6]: inactive | Potency [7]: inactive | Potency [8]: inactive | Potency [9]: inactive | Potency [11]: inactive | Potency [13]: 36.5 µM (active) | Potency [15]: inactive | Potency [14]: inactive

C[C@H]1CCCC(=O)CCC/C=C/c2cc(O)cc(O)c2C(=O)O1
Potency [1]: 52.5 µM (active) | outcome [2]: inactive | outcome [3]: inactive | Potency [4]: 46.8 µM (active) and 22.4 µM (active) | Potency [6]: inactive | Potency [7]: inactive | Potency [8]: inactive | Potency [9]: inactive | Potency [11]: 17.2 µM (active) and 29.2 µM (active) | Potency [12]: 4.84 µM (active) and 7.34 µM (active) | Potency [13]: 21.6 µM (active) and 13.1 µM (active) | Potency [15]: inactive | Potency [14]: 122 nM (active) and 184 nM (active)

S=C=S
Potency [1]: inactive | outcome [2]: inactive | Potency [4]: inactive | Potency [5]: inactive | max activation [16]: 3.06% | Potency [17]: inactive | Potency [18]: inactive | Potency [6]: inactive | Potency [7]: inactive | Potency [9]: inactive | Potency [11]: 44.3 µM (active) | Potency [13]: 39.5 µM (active) | Potency [15]: inactive | Potency [14]: inactive
